Measured values published in PubChem BioAssay (NCATS).
Results filed as inconclusive are left out. Entries that show only a call come without a potency. Active and inactive are the calls of the source. Calls follow the shape of the dose curve; as a rule, active = well fitted curve in the direction sought with a large enough effect; inconclusive = small, poorly fitted or top-dose-only effect, or another doubt; inactive = no such curve, though single readings can be large; an effect the other way counts as inactive or inconclusive.

Columns and labels:
[1] = qHTS of pediatric cancer cell lines to identify multiple opportunities for drug repurposing: Primary screen for DAOY cells (AID 1347090); also: nearly all actives have a fitted effect of over 55% in size; also: potency is read from the fitted curve at half-maximal effect
Outline: (§1)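 Cell viability, CellTiter-Glo luminescence; 500-1,000 cells/well, 8- or 11-point titration, 48 h compound exposure at 37 degrees C, 5% CO2. Controls: DMSO neutral, bortezomib 2.3 µM final as positive.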

[2] = qHTS of pediatric cancer cell lines to identify multiple opportunities for drug repurposing: Primary screen for SJ-GBM2 cells (AID 1347091); also: potency is read from the fitted curve at half-maximal effect
Outline: as §1

[3] = qHTS of pediatric cancer cell lines to identify multiple opportunities for drug repurposing: Primary screen for A673 cells (AID 1347092); also: nearly all actives have a fitted effect of over 45% in size; also: potency is read from the fitted curve at half-maximal effect
Outline: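 Titration-based qHTS on A673 cells: MIPE compounds spanned 11 points (0.78 nM to 46 µM final), NPC compounds 8 points (0.59 nM to 46 µM final). Viability after 48 h was measured by ATP luminescence.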

[4] = qHTS of pediatric cancer cell lines to identify multiple opportunities for drug repurposing: Primary screen for SK-N-MC cells (AID 1347093); also: potency is read from the fitted curve at half-maximal effect
Outline: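 Metabolically active cells were quantified by ATP-dependent luminescence (CellTiter-Glo, 15 min at room temperature) following 48 h treatment. Cells had been plated at 500-1,000 per well and settled for 5 h beforehand.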

[5] = qHTS of pediatric cancer cell lines to identify multiple opportunities for drug repurposing: Primary screen for BT-37 cells (AID 1347094); also: potency is read from the fitted curve at half-maximal effect
Outline: (§2)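 500-1,000 cells/well; 5 h pre-incubation 37 °C/5% CO2; compound pinned; 48 h; CellTiter-Glo, 15 min RT; luminescence. MIPE 11-pt from 0.78 nM, NPC 8-pt from 0.59 nM final. Bortezomib 2.3 µM final as positive control.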

[6] = qHTS of pediatric cancer cell lines to identify multiple opportunities for drug repurposing: Primary screen for NB-EBc1 cells (AID 1347095); also: potency is read from the fitted curve at half-maximal effect
Outline: as §2

[7] = qHTS of pediatric cancer cell lines to identify multiple opportunities for drug repurposing: Primary screen for Saos-2 cells (AID 1347097); also: nearly all actives have a fitted effect of over 40% in size; also: potency is read from the fitted curve at half-maximal effect
Outline: as §2

[8] = qHTS of pediatric cancer cell lines to identify multiple opportunities for drug repurposing: Primary screen for SK-N-SH cells (AID 1347098); also: nearly all actives have a fitted effect of over 65% in size; also: potency is read from the fitted curve at half-maximal effect
Outline: (§3)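 Cells (500-1,000/well) rested 5 h, then received compounds for 48 h; metabolically active cells were measured by CellTiter-Glo luminescence. Final concentrations spanned up to 46 µM (MIPE, 11-point) or 0.59 nM-46 µM (NPC, 8-point) in primary screens, 11-point in follow-ups.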

[9] = qHTS of pediatric cancer cell lines to identify multiple opportunities for drug repurposing: Primary screen for OHS-50 cells (AID 1347103); also: nearly all actives have a fitted effect of over 40% in size; also: potency is read from the fitted curve at half-maximal effect
Outline: as §3

[10] = qHTS of pediatric cancer cell lines to identify multiple opportunities for drug repurposing: Primary screen for RD cells (AID 1347104); also: nearly all actives have a fitted effect of over 55% in size; also: potency is read from the fitted curve at half-maximal effect
Outline: as §2

[11] = qHTS of pediatric cancer cell lines to identify multiple opportunities for drug repurposing: Primary screen for MG 63 (6-TG R) cells (AID 1347105); also: nearly all actives have a fitted effect of over 50% in size; also: potency is read from the fitted curve at half-maximal effect
Outline: as §2

[12] = qHTS of pediatric cancer cell lines to identify multiple opportunities for drug repurposing: Primary screen for TC32 cells (AID 1347089); also: nearly all actives have a fitted effect of over 60% in size
Outline: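 A viability screen of TC32 cells was run over 48 h, with primary MIPE doses spanning 0.78 nM–46 µM and NPC doses 0.59 nM–46 µM. ATP luminescence (CellTiter-Glo) served as the read-out.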

[13] = qHTS of pediatric cancer cell lines to identify multiple opportunities for drug repurposing: Primary screen for BT-12 cells (AID 1347101); also: nearly all actives have a fitted effect of over 25% in size; also: potency is read from the fitted curve at half-maximal effect
Outline: as §3

[14] = qHTS of pediatric cancer cell lines to identify multiple opportunities for drug repurposing: Primary screen for control Hh wild type fibroblast cells (AID 1347106); also: nearly all actives have a fitted effect of over 55% in size; also: potency is read from the fitted curve at half-maximal effect
Outline: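 Viability after 48 h compound treatment at 37C, 500-1,000 cells/well, read as ATP luminescence with CellTiter-Glo. Primary screens used 11-point (MIPE, 0.78 nM-46 µM) or 8-point (NPC, 0.59 nM-46 µM) final concentrations; follow-up screens used 11-point dilutions.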

[15] = qHTS of pediatric cancer cell lines to identify multiple opportunities for drug repurposing: Primary screen for Rh30 cells (AID 1347107); also: nearly all actives have a fitted effect of over 75% in size; also: potency is read from the fitted curve at half-maximal effect
Outline: as §3

[16] = qHTS of pediatric cancer cell lines to identify multiple opportunities for drug repurposing: Primary screen for NB1643 cells (AID 1347099); also: nearly all actives have a fitted effect of over 50% in size; also: potency is read from the fitted curve at half-maximal effect
Outline: as §2

[17] = qHTS of pediatric cancer cell lines to identify multiple opportunities for drug repurposing: Primary screen for LAN-5 cells (AID 1347100); also: potency is read from the fitted curve at half-maximal effect
Outline: as §3

[18] = qHTS of pediatric cancer cell lines to identify multiple opportunities for drug repurposing: Primary screen for Rh18 cells (AID 1347102); also: nearly all actives have a fitted effect of over 65% in size; also: potency is read from the fitted curve at half-maximal effect
Outline: as §3

[19] = qHTS of pediatric cancer cell lines to identify multiple opportunities for drug repurposing: Primary screen for U-2 OS cells (AID 1347096); also: nearly all actives have a fitted effect of over 50% in size; also: potency is read from the fitted curve at half-maximal effect
Outline: as §3

Row | SMILES | Potency [1] | Potency [2] | Potency [3] | Potency [4] | Potency [5] | Potency [6] | Potency [7] | Potency [8] | Potency [9] | Potency [10] | Potency [11] | Potency [12] | Potency [13] | Potency [14] | Potency [15] | Potency [16] | Potency [17] | Potency [18] | Potency [19]
1 | O=c1c(-c2ccc(O)cc2)coc2cc(OC3O[C@H](CO)[C@H](O)[C@H](O)[C@H]3O)cc(O)c12 (stereo partly specified) | 3.72 µM (active) | inactive | 2.96 µM (active) | 2.96 µM (active) | 21.7 µM (active) | 18.7 µM (active) | inactive | 9.61 µM (active) | inactive | 6.62 µM (active) | inactive | – | – | – | – | – | – | – | –
2 | c1ccc2c(-c3cnn4cc(-c5ccc(N6CCNCC6)cc5)cnc34)ccnc2c1 | – | – | – | – | – | – | – | – | – | – | – | inactive | 27.3 µM (active) | 4.69 µM (active) | 18.7 µM (active) | – | – | – | –
3 | CC1(C)S[C@H]2[C@H](NC(=O)[C@@H](N)c3ccc(O)cc3)C(=O)N2[C@@H]1C(=O)O | 9.35 µM (active) | 16.6 µM (active) | – | 0.743 µM (active) | 6.85 µM (active) | 16.6 µM (active) | – | 24.1 µM (active) | – | 2.96 µM (active) | 3.72 µM (active) | – | – | inactive | – | 1.18 µM (active) | 3.72 µM (active) | 2.96 µM (active) | –
4 | O=C1C(Cl)=C(NCCN2CCOCC2)C(=O)c2ncccc21 | 11.8 µM (active) | 6.62 µM (active) | 1.87 µM (active) | 7.43 µM (active) | 3.43 µM (active) | 4.69 µM (active) | 2.35 µM (active) | 7.64 µM (active) | 9.68 µM (active) | 5.9 µM (active) | 18.7 µM (active) | – | 3.43 µM (active) | 11.8 µM (active) | 8.33 µM (active) | 9.35 µM (active) | 8.33 µM (active) | – | 5.9 µM (active)
5 | C=C1C(=O)OC2C=C(C)CCC=C(C)CCC12 (stereo unspecified) | – | – | – | – | inactive | – | 33.2 µM (active) | inactive | inactive | – | inactive | inactive | – | inactive | – | 23.5 µM (active) | 23.5 µM (active) | – | inactive
6 | Oc1ccc(C2CCN(c3ccnc4ccccc34)CC2)cc1O | – | – | – | – | – | 23.5 µM (active) | inactive | – | 17.2 µM (active) | – | inactive | inactive | 7.69 µM (active) | inactive | – | – | 18.7 µM (active) | inactive | –
7 | CCS(=O)(=O)N1CC(CC#N)(n2cc(-c3ncnc4[nH]ccc34)cn2)C1 | – | – | 14.8 µM (active) | – | – | – | inactive | 13.6 µM (active) | – | – | – | inactive | inactive | inactive | – | 11.8 µM (active) | 20.9 µM (active) | – | inactive
8 | CC(C)(C)OC(=O)N[C@H]1CCCCCC=C[C@@H]2C[C@@]2(C(=O)NS(=O)(=O)C2CC2)NC(=O)[C@@H]2C[C@@H](OC(=O)N3Cc4cccc(F)c4C3)CN2C1=O | inactive | inactive | inactive | 29.6 µM (active) | inactive | inactive | – | inactive | inactive | inactive | inactive | – | inactive | inactive | – | – | inactive | inactive | inactive
9 | C[C@]12CCC3c4ccc(O)cc4CCC3C1CCC2=O (stereo partly specified) | – | – | – | inactive | inactive | inactive | – | inactive | – | inactive | inactive | inactive | inactive | inactive | inactive | – | inactive | inactive | inactive
10 | C[N+]1(C)[C@@H]2CC(OC(=O)[C@H](CO)c3ccccc3)C[C@H]1[C@H]1O[C@@H]12 (stereo partly specified) | inactive | inactive | inactive | inactive | inactive | inactive | inactive | inactive | inactive | inactive | inactive | – | inactive | inactive | inactive | – | inactive | inactive | –
11 | O=C(O)c1cc(-c2ccccc2)nc2ccccc12 | inactive | inactive | inactive | 49.1 µM (active) | inactive | inactive | inactive | inactive | inactive | inactive | inactive | – | inactive | inactive | inactive | inactive | inactive | inactive | inactive
12 | CC(C)(C)C(=O)Oc1ccc2c(c1)nc(NC(=O)c1cccc([N+](=O)[O-])c1)n2CCCO | – | – | 11.8 µM (active) | – | – | – | inactive | – | inactive | inactive | inactive | inactive | inactive | inactive | inactive | – | – | inactive | inactive
13 | C[C@H]1[C@H](NC(=O)C(=NOC(C)(C)C(=O)O)c2csc(N)n2)C(=O)N1S(=O)(=O)O | inactive | inactive | inactive | inactive | inactive | inactive | inactive | inactive | inactive | inactive | inactive | – | inactive | inactive | inactive | inactive | inactive | inactive | inactive
14 | CCn1c(C(=O)N(C2CC2)C2CC2)cc2c3c(ncn3C)c(Nc3cc(C)n(C)n3)nc21 | – | – | – | – | inactive | inactive | – | – | – | inactive | inactive | inactive | inactive | inactive | – | – | – | – | inactive
15 | CN(C)Cc1cccc(N=C(c2ccccc2)c2c(O)[nH]c3cc(C(=O)N(C)C)ccc23)c1 | 2.96 µM (active) | 18.7 µM (active) | – | 14.8 µM (active) | 15.3 µM (active) | 18.7 µM (active) | 11.8 µM (active) | 21.5 µM (active) | 17.2 µM (active) | – | – | – | 6.85 µM (active) | – | – | – | – | – | inactive
